Calls of active or inactive are those of the source. Rule for the calls: active = hit-call score of the fitted dose curve at least 0.9, where 1 is the maximum; inactive = score below 0.9.
What follows are compounds tested against Hypoxia-inducible factor 1-alpha (Homo sapiens) (UniProt Q16665) (assay: ATG_HIF1a_CIS: Attagene CIS-FACTORIAL HepG2 Assay for human Hypoxia Inducible Factor 1 (HIF1A) (AID 2282951)). Conditions: HepG2 Attagene cis-factorial HIF1a reporter transcription; actives raise or lower the signal.
Sequence of Hypoxia-inducible factor 1-alpha (Homo sapiens) (Q16665 whole entry, looked up): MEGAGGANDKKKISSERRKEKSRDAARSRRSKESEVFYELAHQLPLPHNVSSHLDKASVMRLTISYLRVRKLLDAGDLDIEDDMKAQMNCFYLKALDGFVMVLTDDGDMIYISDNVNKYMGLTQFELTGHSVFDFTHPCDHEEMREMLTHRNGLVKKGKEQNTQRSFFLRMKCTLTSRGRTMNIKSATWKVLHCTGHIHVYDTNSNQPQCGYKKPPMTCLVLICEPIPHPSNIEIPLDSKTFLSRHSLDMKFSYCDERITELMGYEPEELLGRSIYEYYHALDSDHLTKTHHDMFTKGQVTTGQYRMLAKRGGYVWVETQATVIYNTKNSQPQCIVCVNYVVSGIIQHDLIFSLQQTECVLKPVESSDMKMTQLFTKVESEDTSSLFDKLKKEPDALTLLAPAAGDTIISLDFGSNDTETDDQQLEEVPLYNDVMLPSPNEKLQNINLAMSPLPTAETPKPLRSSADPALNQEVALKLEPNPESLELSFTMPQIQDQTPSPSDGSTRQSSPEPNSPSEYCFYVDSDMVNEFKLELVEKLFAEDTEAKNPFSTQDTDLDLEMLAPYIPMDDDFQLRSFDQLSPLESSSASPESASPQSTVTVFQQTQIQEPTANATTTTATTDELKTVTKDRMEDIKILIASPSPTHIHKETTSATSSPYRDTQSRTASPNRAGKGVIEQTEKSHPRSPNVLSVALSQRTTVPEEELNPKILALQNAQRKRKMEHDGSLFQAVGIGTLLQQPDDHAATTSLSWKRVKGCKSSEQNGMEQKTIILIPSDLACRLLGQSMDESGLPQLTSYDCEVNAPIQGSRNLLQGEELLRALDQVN
Method: ATG_CIS is a cell-based, multiplexed-readout assay that uses HepG2, a human liver cell line, with measurements taken at 24 hours after chemical dosing in a 24-well plate.ATG_HIF1a_CIS is one of 52 assay component(s) measured or calculated from the ATG_CIS assay. It is designed to make measurements of mRNA induction, a form of inducible reporter, as detected with fluorescence intensity signals by Reverse transcription polymerase chain reaction (RT-PCR) and Capillary electrophoresis technology.Data from the assay component ATG_HIF1a_CIS was analyzed into 1 assay endpoint. This assay endpoint, ATG_HIF1a_CIS, was analyzed with bidirectional fitting relative to DMSO as the negative control and baseline of activity. Using a type of inducible reporter, measures of mRNA for gain or loss-of-signal activity can be used to understand the reporter gene at the transcription factor-level as they relate to the gene HIF1A. Furthermore, this assay endpoint can be referred to as a primary readout, because this assay has produced multiple assay endpoints where this one serves a reporter gene function. To generalize the intended target to other relatable targets, this assay endpoint is annotated to the dna binding intended target family, where the subfamily is basic helix-loop-helix protein.
Human liver HepG2 cells are transiently transfected with multiple reporter transcription units (MRTUs) in 6-well plates using FuGene 6 reagent (Roche; 3 ml FuGene/1 mg DNA). The MRTU constructs are regulated by a cis-regulating element (promoter). […] A major difference between the CIS and TRANS system is that in CIS activities of endogenous TFs are measured, whereas the TRANS assay evaluates changes in activities of exogenous, chimeric NR-Gal4 proteins. […] At the end of 24 hour incubation, total RNA was isolated using TriZol reagent (Invitrogen). The isolated RNA is then reverse-transcribed using oligo(dT) primer and Mo-MLV reverse transcriptase (Invitrogen) with DNAse I (Ambion) treatment for 30 min. The one-tenth of the produced cDNA was amplified by PCR using Taq DNA polymerase (Invitrogen) and two reporter sequence-specific primers. The PCR products were fluorescently labeled by primer extension with 6-arboxyfluorescein (6-FAM) 5'-labeled reporter sequence-specific primer (2 min at 95 C, 20 s at 68 C and 10 min at 72 C) and these products were digested with 5U of HpaI (New England Biolabs) for 2h at 37 C. The fragments were purified using Qiaquick PCR columns (Qiagen), analyzed on an ABI 3130xL genetic analyzer (Applied Biosystems) with peak positions identified by using a set of X-rhodamine (ROX)-labeled MapMarker1000 molecular weight standards (BioVentures). The raw capillary electrophoresis data was processed using Attagraph software (Attagene).
In the case of CCc1ccc(C)nc1, the outcome is reported as “inactive”. O=C(c1ccccc1)c1ccc(Cl)cc1 was tested, and the outcome was “inactive”. For CN1CN(C)CN(C)C1, the outcome was “inactive”. OCC(F)(F)C(F)(F)C(F)(F)CO was tested, and the outcome was “inactive”. In the case of C=C(C)C(=O)OCC(F)(F)C(F)(F)C(F)(F)C(F)F, the outcome is reported as “inactive”. For OCC(O)CC(F)(F)C(F)(F)C(F)(F)C(F)(F)C(F)(F)C(F)(F)C(F)(F)C(F)(F)F (stereo not given), the outcome was “inactive”. For C[Si](Cl)(Cl)CCC(F)(F)C(F)(F)C(F)(F)C(F)(F)C(F)(F)C(F)(F)F, the outcome was “inactive”. OCCC(O)CO (stereo not given) was tested, and the outcome was “inactive”. With O=C(Cl)c1ccc(Cl)cc1Cl the outcome was “inactive”. CC(C)(C)c1cc(Cc2cc(C(C)(C)C)c(O)c(C(C)(C)C)c2)cc(C(C)(C)C)c1O was tested, and the outcome was “inactive”. With OCCCc1cccnc1 the outcome was “inactive”. With CCCCCCCCn1sc(Cl)c(Cl)c1=O the AC50 was 16.3 µM (active). CCCCCCCC/C=C\CCCCCCCC(=O)OCC(O)CO (stereo not given) was tested, and the AC50 was 100 µM (active). For Cc1ccc(S(=O)(=O)C(I)I)cc1, the outcome was “inactive”. In the case of O=C(O)C(F)(F)C(F)(F)C(F)(F)C(F)(F)C(F)(F)C(F)(F)C(F)F, the outcome is reported as “inactive”. In the case of Cc1ccc(O)c(-n2nc3ccccc3n2)c1, the outcome is reported as “inactive”. CCN(CC)c1ccc2c(c1)Oc1cc(N(CC)CC)ccc1C21OC(=O)c2ccccc21 was tested, and the outcome was “inactive”. With Nc1cc([N+](=O)[O-])cc(Cl)c1O the outcome was “inactive”. For CCCCCCCC/C=C\CCCCCCCC(=O)N(C)CC(=O)O, the outcome was “inactive”. In the case of CCN=c1cc2oc3cc(NCC)c(C)cc3c(-c3ccccc3C(=O)OCC)c-2cc1C, the outcome is reported as “inactive”. With O=C1c2c(O)ccc(Nc3ccc(CCO)cc3)c2C(=O)c2c([N+](=O)[O-])ccc(O)c21 the outcome was “inactive”. CCc1cc(Cc2cc(CC)c(N)c(CC)c2)cc(CC)c1N was tested, and the outcome was “inactive”. For CC(C)OC=O, the outcome was “inactive”. With N#Cc1ccccc1O the outcome was “inactive”. O=C1OC(=O)c2ccc3c4c(ccc1c24)C(=O)OC3=O was tested, and the outcome was “inactive”. For COCCC(=O)OC, the outcome was “inactive”. With CC(C)CC=C(C=O)c1ccccc1 the outcome was “inactive”. In the case of Cc1ccc([N+](=O)[O-])c(C)c1, the outcome is reported as “inactive”. In the case of C[Si](C)O[Si](C)C, the outcome is reported as “inactive”. CCCC(=O)OCC(COC(=O)CCC)OC(=O)CCC was tested, and the outcome was “inactive”. In the case of CCN(CCO)S(=O)(=O)C(F)(F)C(F)(F)C(F)(F)C(F)(F)C(F)(F)C(F)(F)C(F)(F)C(F)(F)F, the outcome is reported as “inactive”. In the case of CCOC(C=C(C)CCC=C(C)C)OCC, the outcome is reported as “inactive”. For CSc1ccc(O)cc1C, the outcome was “inactive”. With CCCCCCCCCc1ccc(OCCO)cc1 the AC50 was 13.3 µM (active). NCC(F)(F)C(F)(F)C(F)(F)C(F)(F)C(F)(F)C(F)(F)C(F)(F)C(F)(F)F was tested, and the outcome was “inactive”. In the case of CSc1ccc(Cl)cc1, the outcome is reported as “inactive”. For NC(=O)C(F)(F)C(F)(F)C(F)(F)F, the outcome was “inactive”. In the case of C#CC(O)CCC (stereo not given), the outcome is reported as “inactive”. For CC(C)=CCCC(C)O (stereo not given), the outcome was “inactive”. For CCCCC(CC)COC(=O)c1ccc(N(C)C)cc1 (stereo not given), the outcome was “inactive”.

— PubChem BioAssay (EPA / NIEHS)
